WT yeast gro inh – growth inhibition of WT yeast, mitochondrial fusion screen | mitochondrial fusion phenotypic screen, WT strain | inhibition, % at 10 µM | 2.1% of 190,000 active; in the data active = inhibition above about 58%; tested in S. cerevisiae
CHOP inh – blocks CHOP induction under ER stress. CHO-K1 CHOP-promoter luciferase, tunicamycin-induced, 15-18 h. 3.8% of 220,000 active. AID 2732. inhibition, % at 10 µM;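 active = compounds that reduced the stress-induced luciferase reporter signal by more than about 70% of percent inhibition, limit read from the data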
L major viab – Leishmania major promastigote growth inhibition; inhibition, % at 10 µM; Leishmania major promastigotes, resazurin fluorescence viability; 9% of 200,000 active; AID 1063; in the data active = inhibition above about 50%;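 note: promastigotes grown with compound for 44 hours at 28 °C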
RAM inhibit – yeast RAM network inhibition; S. cerevisiae dse1pr::URA3 reporter, 5-FOA growth OD615, 2 d; analog-sensitive cbk1-as2 kinase mutant strain; inhibition, % at 50 µM; 1.8% of 190,000 active; AID 868;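 active = inhibition above a set limit, 3 SD over mean compound inhibition, cut at about 8.4% in these data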;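 note: inhibition rescues growth on 5-FOA so higher OD means more RAM inhibition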
Large screens that a line does not name were inactive. Hits are enriched below; roughly 13% of the tested compounds scored in any of these assays.

COc1cc(CNCCCN2CCOCC2)ccc1OCC(=O)Nc1cccc(C(F)(F)F)c1	L major viab 100
CC1CCN(C(=O)C(C)Sc2nc(-c3ccccc3)cc(C(F)(F)F)n2)CC1 (stereo not given)	RAM inhibit 8.8
CC(=O)Nc1ncnc2c1c(-c1ccc(Cl)cc1)nn2C(C)(C)C	RAM inhibit 8.9
CC(C)(C)NNC(=S)Nc1ccc(S(=O)(=O)N2CCOCC2)cc1	none
CN(C(=S)Nc1ccc(Oc2ccccc2)cc1)C1CCCCC1	WT yeast gro inh 68
O=C(/C=C/c1ccc(Br)cc1)c1ccco1	L major viab 89
Cc1ccccc1NC1=C(Cl)C(=O)N(C2CCCCC2)C1=O	WT yeast gro inh 69
COc1cccc(CN(C)C(=O)CCc2nnc(-c3ccsc3)o2)c1	none
CCOc1ccc(C2Nc3ccc4ccccc4c3-c3c2c(=O)oc2ccccc32)cc1 (stereo not given)	CHOP inh 81, L major viab 56
CCCCC(=O)Nc1ccc(C(N)=O)cc1	none
COC(=O)/C=C1/S/C(=N/N=C/c2ccc(N(C)C)cc2)NC1=O	none
CCOC(=O)CN(C)C(=O)CCc1nnc(-c2ccsc2)o1	WT yeast gro inh 58.5
O=c1cc(-c2ccccc2Cl)oc2c([N+](=O)[O-])c(O)cc(O)c12	CHOP inh 76
CN(NS(=O)(=O)c1ccc(Br)cc1)c1nc(C(F)(F)F)nc2ccccc12	WT yeast gro inh 77
O=C(NC12CC3CC(CC(C3)C1)C2)c1cc([N+](=O)[O-])ccc1N1CCOCC1	none
CCOC(=O)CSc1nc(N2CCOCC2)c2c(c1C#N)CC(C)(C)N(C)C2	none
O=C(NNC(=O)c1ccc(-c2ccccc2)cc1)c1ccccc1	CHOP inh 81
O=C(/C=C/c1ccc2c(c1)OCO2)N1CCN(c2n[nH]c(=O)[nH]c2=O)CC1	none (no result: WT yeast gro inh, L major viab, RAM inhibit)
C/C(=N\NC(=O)CN1CCN(S(=O)(=O)c2ccc(C)cc2)CC1)c1ccc(O)cc1	none (no result: WT yeast gro inh, L major viab, RAM inhibit)
CCOC(=O)CC1COCCN1Cc1cn[nH]c1-c1cc(OC)c(OC)c(OC)c1 (stereo not given)	none (no result: WT yeast gro inh, L major viab, RAM inhibit)
Cc1ccc(NC(=O)COC(=O)C(CC(C)C)N2C(=O)C3CC=CCC3C2=O)c(C)c1 (stereo not given)	none
S=C1NC[C@H](CC2CCCCC2)N1CC1CCCCC1	none
CCOC(=O)C1=C(C)C2C3C(=O)N(c4ccccc4C)C(=O)C3C1(C)C1C(=O)N(c3ccccc3C)C(=O)C21 (stereo not given)	L major viab 56
CS(=O)(=O)c1ccc(C(=O)Nc2ccc(N3CCCCC3)cc2)c(Cl)c1	none
Cc1occc(=O)c1OC(=O)Nc1ccc(Cl)c(Cl)c1	WT yeast gro inh 79.9, CHOP inh 96.1
Cc1nn(-c2ccccc2)nc1-c1nnc(-c2ccc(C(F)(F)F)cc2)o1	none (no result: WT yeast gro inh, L major viab, RAM inhibit)
NCCCNC(=O)c1ccc(/C=N/O)nc1	none
Cn1c(CSCc2ccc(Cl)cc2)n[nH]c1=S	none
COc1ccccc1NC(=O)C(=O)NCc1ccccc1Cl	RAM inhibit 8.7
CCCCCn1c(CN2CCN(C)CC2)nc2c1c(=O)n(C)c(=O)n2C	none
Cc1cc2cc(CN(Cc3cccs3)C(=S)NCC3CCCO3)c(=O)[nH]c2cc1C (stereo not given)	L major viab 96
S=C(Nc1ccc(Oc2ccccc2)cc1)NC1CCCCC1	WT yeast gro inh 61, CHOP inh 75
COc1ccc(OC)c(N=c2oc3cc(O)ccc3cc2C(N)=O)c1	none
Cc1ccccc1/C(N)=N/OC(=O)N1c2ccccc2Sc2ccccc21	WT yeast gro inh 83, L major viab 93
COc1ccc(/C=N/OCC(=O)NCc2cccs2)c(OC)c1	none
Cc1ccc(NS(=O)(=O)c2cc(C(=O)N3CCc4ccccc4C3)ccc2Cl)cc1	none
CCCCCCc1cc2cc(C(=O)NC)c(=N)oc2cc1O	L major viab 58 (no result: CHOP inh)
CC(NC(=O)c1ccc(Cl)c(Cl)c1)c1ccc(-c2ccccc2)cc1 (stereo not given)	none (no result: WT yeast gro inh, L major viab, RAM inhibit)
Brc1ccccc1-c1nnc(SCc2nc3ccccc3s2)o1	RAM inhibit 8.6
C/C(=C\c1ccccc1)CN1CCN(Cc2ccc(C)o2)C(CCO)C1 (stereo not given)	L major viab 83.3
COc1ccc(/C=N/N=C2\SC(CC(=O)O)C(=O)N2c2ccccc2)cc1 (stereo not given)	none
CC(=O)Nc1ccc(S(=O)(=O)Nc2nc3ccccc3nc2N2CCc3ccccc3C2)cc1	L major viab 85
O=C(NNC(=O)[C@@H]1CCCC[C@@H]1C(=O)O)Nc1ccccc1	none
Cc1ccc2oc(=O)c3cnn(CC(=O)N4CCCc5ccccc54)c3c2c1	none
Nc1nc(SCC(=O)c2cccc([N+](=O)[O-])c2)n[nH]1	none
Cc1cc(C)cc(N(C(=O)CCC(=O)Nc2cc(C)on2)C(C(=O)NC2CCCC2)c2ccco2)c1 (stereo not given)	L major viab 88.5
O=C(O)c1ccc2c(c1)C(=O)N(c1nccs1)C2=O	none (no result: WT yeast gro inh, L major viab, RAM inhibit)
O=C(Nc1ccccc1)N(C1=NCCC1)c1ccc(OC(F)F)cc1	CHOP inh 81.2
CCn1ncc([N+](=O)[O-])c1C(=O)n1nc(C)cc1C	none
O=C(c1cccs1)C1CCCN(Cc2nc(Cc3ccccc3F)no2)C1 (stereo not given)	L major viab 78.4
Fc1cccc2sc(Nc3nc4c(F)cccc4s3)nc12	CHOP inh 88
Cc1cnc(NC(=O)c2ccc(-c3nc4ccccc4s3)o2)s1	CHOP inh 74
CCN(CC)S(=O)(=O)c1ccc(/C=C/C(=O)OCC(=O)N(C(C)C)C(C)C)cc1	none
O=C(Nc1ccc(C(=O)O)cc1)/C(=C\c1ccc2c(c1)OCO2)NC(=O)c1ccccc1	RAM inhibit 9.2
CCOC(=O)C1(CCOc2ccccc2)CCN(Cc2ccc3c(c2)OCCO3)CC1	L major viab 85.9
CC(O)CNc1nc2sc3c(c2c(=O)n1CCc1ccccc1)CCCCC3 (stereo not given)	WT yeast gro inh 75, CHOP inh 91
O=C(CN(c1cccc(C(F)(F)F)c1)S(=O)(=O)c1ccc(Cl)c([N+](=O)[O-])c1)NCc1ccccc1Cl	L major viab 100
COc1ccccc1CN1C[C@@H]2C[C@@H](c3ccc(Cl)cc3)N3CCC[C@@]23C1=O	none
